Peg3 promoter: inhibitors of Peg3 promoter | AID 588405 | inhibition, % at 20 µM | actives 1.7% (n = 360,000) | HeLa PEG-Prom luciferase reporter, luminescence, overnight;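 active = inhibition of at least 50% at 20 µM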
TRPM1 prom inh: inhibitors of MITF-driven TRPM1 promoter in melanoma cells; inhibition, % at 12.5 µM; SK-MEL-5 TRPM1 promoter luciferase, 24 h; actives 0.83% (n = 330,000);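 active = mean inhibition across replicates of 60% or more, whatever share of single replicates reaches that level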
HIF-2a inh: HIF-2a inhibition. 786-0 RCC cells HIF-2a reporter, luciferase luminescence, overnight. inhibition, % at 18.8 µM. actives 0.72% (n = 360,000). AID 624352;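 active = inhibition of the luminescence signal of 40% or more relative to plate controls, in a single-dose primary screen at 18.75 µM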
KKLEB cytotox: reduces viability of KKLEB cystic fibrosis airway cells | actives 0.36% (n = 360,000) | activity change (cytotoxicity), % at 5 µM | KKLEB CF airway cells viability, ATPlite luminescence, overnight; hits give low values; cells stimulated with P. aeruginosa culture filtrate;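 active = corrected activity change at or below -50% at 5 µM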
Shn3 3UTR inh: Schnurri-3 reporter inhibition in Clone20 osteoblasts. actives 0.52% (n = 360,000). inhibition, % at 12.5 µM. Clone20 osteoblast Shn3 3'UTR firefly luciferase, 24 h;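 active = mean inhibition of at least 75% with every replicate also reaching 75%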
CF NFkB inh: blocks PAF-induced NF-kB reporter in cystic fibrosis cells; KKLEB NF-kB-GFP reporter, GFP fluorescence overnight; inhibition, % at 5 µM; actives 0.86% (n = 360,000);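 active = at least 50% inhibition at 5 µM, scaled per plate between neutral and stimulator controls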;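 also: PAF is a Pseudomonas aeruginosa culture filtrate used as stimulus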
Mdm2 MdmX conf: confirmation of inhibitors of human Mdm2/MdmX interaction, set 2; shares compounds with HIF-2a inh; actives 99% (n = 740); inhibition, % at 8 µM; SaOS-2 split-luciferase Mdm2/MdmX complementation, luminescence;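 active = mean inhibition of the luminescence signal across two replicates at or above 26 percent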
Target sequence (O15151 whole entry, looked up): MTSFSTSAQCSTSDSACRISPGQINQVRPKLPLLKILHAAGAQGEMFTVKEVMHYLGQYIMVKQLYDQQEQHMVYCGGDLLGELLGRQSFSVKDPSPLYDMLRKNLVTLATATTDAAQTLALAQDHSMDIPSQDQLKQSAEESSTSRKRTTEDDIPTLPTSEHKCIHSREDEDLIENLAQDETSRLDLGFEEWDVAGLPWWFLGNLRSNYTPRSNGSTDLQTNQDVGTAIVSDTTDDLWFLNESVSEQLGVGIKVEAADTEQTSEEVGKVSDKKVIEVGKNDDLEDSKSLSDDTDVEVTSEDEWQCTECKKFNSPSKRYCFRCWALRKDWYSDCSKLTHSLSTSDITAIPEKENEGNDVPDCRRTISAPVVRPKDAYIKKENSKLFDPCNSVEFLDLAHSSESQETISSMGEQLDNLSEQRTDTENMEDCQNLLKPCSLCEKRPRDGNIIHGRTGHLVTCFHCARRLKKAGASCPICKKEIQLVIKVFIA
Target sequence (Q00987 whole entry, looked up): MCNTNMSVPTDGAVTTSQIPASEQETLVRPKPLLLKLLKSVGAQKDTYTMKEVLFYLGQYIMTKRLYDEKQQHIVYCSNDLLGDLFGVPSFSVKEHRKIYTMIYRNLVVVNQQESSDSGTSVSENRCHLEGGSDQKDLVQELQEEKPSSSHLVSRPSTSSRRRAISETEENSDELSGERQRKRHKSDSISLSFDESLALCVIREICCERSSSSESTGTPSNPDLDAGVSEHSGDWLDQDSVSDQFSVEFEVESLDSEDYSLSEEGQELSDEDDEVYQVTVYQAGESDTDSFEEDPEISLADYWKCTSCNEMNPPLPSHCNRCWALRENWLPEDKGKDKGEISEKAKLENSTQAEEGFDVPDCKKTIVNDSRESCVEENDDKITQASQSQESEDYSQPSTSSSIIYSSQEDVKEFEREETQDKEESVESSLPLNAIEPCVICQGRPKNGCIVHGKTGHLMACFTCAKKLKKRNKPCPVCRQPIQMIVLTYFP
HIF-2a inh conf: confirmation of HIF-2a inhibitors. shares compounds with HIF-2a inh. 786-0 RCC cells, HIF-2a luciferase reporter luminescence, overnight. inhibition, % at 18.8 µM. actives 56% (n = 1,800). AID 651580;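 active = mean inhibition across four replicates of at least 40 percent at the single tested concentration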
HIF-1a cs: inhibits HIF-1a reporter, a counter-screen for HIF-2a inhibitors. MiaPaCa-2 HIF-1a luciferase reporter, desferoxamine, overnight. actives 72% (n = 1,800). inhibition, % at 18.8 µM. shares compounds with HIF-2a inh;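 active = mean inhibition of the reporter signal across four replicates at the single tested dose of 50% or more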
Each line names hits and unclear results; the compound was inactive in the other large screens (follow-up assays come after a bar, where shown). Rows were chosen to be rich in hits. Some 2.8% of all compounds tested hit in one or more screens of this group.

O=C(Nc1ccc2nc3n(c(=O)c2c1)CCCCC3)c1ccccc1[N+](=O)[O-]	none
Cc1ccc(S(=O)(=O)c2ccc([N+](=O)[O-])cn2)cc1	Peg3 promoter 107, TRPM1 prom inh 91, HIF-2a inh 83, KKLEB cytotox -72, Shn3 3UTR inh 95, CF NFkB inh 96 | Mdm2 MdmX conf 103 | HIF-2a inh conf 62 | HIF-1a cs 65
CCOc1ccc(C(=O)Oc2cc(C)[nH]c(=O)c2[N+](=O)[O-])cc1OCC	none
CCOc1cc(/C=N/Nc2cccc(C(=O)O)c2)ccc1OC(=O)c1ccccc1	Peg3 promoter 65, TRPM1 prom inh 91, HIF-2a inh 87 | HIF-2a inh conf 90 | HIF-1a cs inactive
COc1ccc(/C=C2\Sc3ccc(C(=O)NC4CC4)cc3N(C)C2=O)cc1OC	none
O=[N+]([O-])c1ccc(/C=N/NC(=S)Nc2ccc(Cl)cc2Cl)s1	Peg3 promoter 60 | Mdm2 MdmX conf 84
Cc1cccc(C)c1NC(=O)COC(=O)c1cc[n+]([O-])cc1	none
O=C(Nc1ccccc1N1CCOCC1)c1cnccn1	none
O=[N+]([O-])/C=C/c1cn(Cc2ccc(Cl)cc2)c2ccccc12	Peg3 promoter 81, HIF-2a inh 51, Shn3 3UTR inh 89 | HIF-2a inh conf inactive | HIF-1a cs 85
Cc1ccc(S(=O)(=O)N2[C@@H](CCO)OC[C@H]2C(C)C)cc1	none (no result: Peg3 promoter, TRPM1 prom inh, KKLEB cytotox, Shn3 3UTR inh, CF NFkB inh)
Cc1cccc(-c2ccc3[nH]c4c(c3c2)CCN2C[C@@H]([C@H](C)O)[C@@H](N(C)C(=O)NC3CCCCC3)C[C@@H]42)c1	none (no result: TRPM1 prom inh)
Cc1cc(S(=O)(=O)c2ccc([N+](=O)[O-])cn2)ccc1Br	Peg3 promoter 107, TRPM1 prom inh 90, HIF-2a inh 93, KKLEB cytotox -73, Shn3 3UTR inh 98, CF NFkB inh 91 | HIF-2a inh conf inactive | HIF-1a cs 89
CCOc1ccc(/C=C2\SC(=S)N(CCC(=O)Nc3ccccc3C(=O)O)C2=O)cc1	none
O=C(COc1ccc2ccccc2c1)N1c2ccccc2Sc2ccccc21	none
CCOc1ccc(C(=O)CC(C(=O)O)N2CCCCC2)cc1 (stereo not drawn)	none
O=C(NCCN1CCOCC1)c1ccc2c(c1)N(Cc1cccc(F)c1)C(=O)c1ccccc1S2	none
Oc1ccc(Cl)c2cccnc12	none
O=C(c1ccc(Br)cc1)N1CCC(C(=O)N2CCN(Cc3ccccc3)CC2)CC1	none
CC1(C)C=Cc2c(ccc3c2OC[C@H](c2ccc(O)cc2O)C3)O1	none
CCNc1ccc(C(=O)OCC(=O)N(Cc2ccccc2)C(C)(C)C)cc1[N+](=O)[O-]	none
CCCCC(=NCCc1c(C)[nH]c2ccc(OC)cc12)C1=C(O)CC(c2ccccc2)CC1=O (stereo not drawn)	HIF-2a inh 41 | HIF-2a inh conf inactive | HIF-1a cs 65
O=C(CCl)N1N=C(c2cccs2)CC1c1ccco1 (stereo not drawn)	none | Mdm2 MdmX conf 103
COc1ccc2c(c1)/C(=C\c1cccc(/C=C3/C(=O)Nc4ccc(OC)cc43)n1)C(=O)N2	Peg3 promoter 107, TRPM1 prom inh 98, HIF-2a inh 90, Shn3 3UTR inh 96, CF NFkB inh 83 | HIF-2a inh conf 98 | HIF-1a cs 107
Cc1nn(-c2ccccc2Cl)c(Cl)c1/C=N/Nc1cccc(C(=O)O)c1	TRPM1 prom inh 69, HIF-2a inh 58 | HIF-2a inh conf 52 | HIF-1a cs inactive
NNC(=O)COc1ccc(-c2nccc(-c3ccc(F)cc3)n2)cc1	HIF-2a inh 68 | HIF-2a inh conf 79 | HIF-1a cs 52
O=S(=O)(Nc1ncccn1)c1ccc(NC(=S)N2CCN(Cc3ccc(F)cc3Cl)CC2)cc1	none
Cc1ccccc1C(=O)N/N=C/c1ccc([N+](=O)[O-])s1	Peg3 promoter 50, TRPM1 prom inh 94, HIF-2a inh 76 | HIF-2a inh conf 90 | HIF-1a cs 95
CCCC(=O)OCCNc1cc(Sc2nccn2C)c2nonc2c1[N+](=O)[O-]	Peg3 promoter 110, TRPM1 prom inh 101, HIF-2a inh 87, Shn3 3UTR inh 95 | HIF-2a inh conf 82 | HIF-1a cs 104
O=C(NC(NC(=S)Nc1ccccc1)C(Cl)(Cl)Cl)c1cccc(Cl)c1 (stereo not drawn)	HIF-2a inh 47 | HIF-2a inh conf inactive | HIF-1a cs 102
CC1CCN(CCCCOc2ccc(C(C)(C)C)cc2)CC1	none
COc1cccc(C2C(C(=O)c3cccs3)=C(O)C(=O)N2CCN2CCOCC2)c1OC (stereo not drawn)	none
CC(=O)Nc1ccc(N(C(=O)CNC(=O)c2cccs2)C(C(=O)NCC2CCCO2)c2ccccc2)cc1 (stereo not drawn)	none
Cc1ccc2nc(C3CCCCC3)c(Cc3cccc(Cl)c3)n2c1	none (no result: TRPM1 prom inh)
COc1ccc(NC(=O)O[C@@H](C)[C@@H]2CN3CCc4c([nH]c5ccc(-c6ccc(OC)cc6)cc45)[C@@H]3C[C@@H]2N(C)C(=O)Nc2ccc(OC)cc2)cc1	none (no result: TRPM1 prom inh)
O=C(NCCN1CCOCC1)C(=O)NCC1OCCCN1S(=O)(=O)c1cc(F)ccc1F (stereo not drawn)	none
CC(=O)Nc1nc(-c2ccc3c(c2)CCN3C(=O)C2CC2)c(C)s1	none | Mdm2 MdmX conf 97
CSc1nc2ccc(S(=O)(=O)N(C)C)cc2s1	none
Cc1ccc(-c2cc(C(=O)NCCCN3CCOCC3)no2)cc1	HIF-2a inh 84 | HIF-2a inh conf 82 | HIF-1a cs 71
CCc1[nH]nc2c1C(c1ccc(Br)s1)C(C#N)=C(N)O2 (stereo not drawn)	HIF-2a inh 41 | HIF-2a inh conf inactive | HIF-1a cs inactive

Assay outcomes deposited in PubChem by several laboratories.
